# Results filed as inconclusive are left out. A call without a number means that no potency is given here. Activity calls are given as the source filed them. Calls follow the shape of the dose curve; as a rule, active = well fitted inhibition curve with a large enough effect; inconclusive = small, poorly fitted or top-dose-only effect; inactive = no such curve, though single readings can be large or run the other way.
# Molecular target: Cytochrome P450 3A7 (Homo sapiens) (UniProt P24462)
# Test: Cytochrome P450 family 3 subfamily A member 7 (CYP3A7) small molecule antagonists: luciferase biochemical qHTS assay (AID 1963596); also: nearly all actives have a fitted effect of over 40% in size
# In short: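 Luminescence read-out (relative luminescence units) after 20 min with detection reagent, which stops the reaction. Enzyme, proluciferin substrate and compound preincubated 10 min, RT; NADPH regeneration system then started 1 h reaction. Ketoconazole as positive control.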
# Potency is read from the fitted curve at half-maximal effect.
# Cytochrome P450 3A7 (Homo sapiens), sequence (P24462 whole entry, looked up): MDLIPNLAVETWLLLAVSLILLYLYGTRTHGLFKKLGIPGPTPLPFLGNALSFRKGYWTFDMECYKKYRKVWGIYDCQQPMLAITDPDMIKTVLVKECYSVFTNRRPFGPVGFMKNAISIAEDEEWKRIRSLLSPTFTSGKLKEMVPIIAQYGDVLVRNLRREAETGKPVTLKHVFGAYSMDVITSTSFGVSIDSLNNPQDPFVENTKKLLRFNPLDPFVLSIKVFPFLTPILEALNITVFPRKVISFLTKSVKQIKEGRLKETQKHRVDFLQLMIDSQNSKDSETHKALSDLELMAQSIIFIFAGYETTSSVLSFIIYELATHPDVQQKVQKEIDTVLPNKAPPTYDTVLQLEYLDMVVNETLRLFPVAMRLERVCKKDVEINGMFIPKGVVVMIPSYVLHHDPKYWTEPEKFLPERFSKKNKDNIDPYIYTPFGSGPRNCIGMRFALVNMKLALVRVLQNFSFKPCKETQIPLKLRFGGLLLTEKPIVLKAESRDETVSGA
row,Compound,Potency
1,C=Cc1ccccc1,inactive
2,CC(=O)NC[C@H]1CN(c2ccc(N3CCN(C(=O)CO)CC3)c(F)c2)C(=O)O1,inactive
3,COC(=O)c1c(-c2ccc(Cl)cc2)noc1N1CCN(c2ccccc2OC)CC1,inactive
4,COc1ccc(NC(=O)c2ccc(-c3ccc(C(N)=O)cc3C)cc2)cc1N1CCN(C)CC1,inactive
5,CC(=O)Nc1ccc(C)cc1-c1nc2ccccc2n(CC(=O)Nc2cc(Cl)ccc2C)c1=O,inactive
6,O=[N+]([O-])c1cn2c(n1)OC[C@@H](OCc1ccc(-c3ccc(OC(F)(F)F)cc3)nc1)C2,inactive
7,Cc1cc(C(C)Nc2ccccc2C(=O)O)c2nc(N3CCOCC3)cc(=O)n2c1 (configuration not stated),inactive
8,Cc1ccc(Nc2nc3nonc3nc2Nc2cccc(C(F)(F)F)c2)cc1Cl,inactive
9,C=C(C)[C@H]1CC=C(C)CC1,inactive
10,COc1cc2nc(=NC(=O)c3cccnc3)n3c(c2cc1OC)NCC3,inactive
11,O=C(Nc1ccc(Br)cc1)c1cc(Br)c(Br)s1,inactive
12,CC(C)C[C@H](NC(=O)CNC(=O)[C@H](Cc1ccc(O)cc1)NC(=O)[C@H](CO)NC(=O)[C@H](Cc1c[nH]c2ccccc12)NC(=O)[C@H](Cc1cnc[nH]1)NC(=O)[C@@H]1CCC(=O)N1)C(=O)N[C@@H](CCCN=C(N)N)C(=O)N1CCC[C@H]1C(=O)NCC(N)=O (stereo in doubt),inactive
13,Nc1ncnc2c1ncn2[C@H]1O[C@@H](C(=O)N2CCN(CC(=O)Nc3cccc4c3CNC4=O)CC2)[C@H](O)[C@@H]1O,inactive
14,S=C=Nc1ccc(N=C=S)cc1,inactive
15,c1ccc(-n2cnnn2)cc1,inactive
16,CN(C)c1ccc(C(=C2C=CC(=[N+](C)C)C=C2)c2c(O)c(S(=O)(=O)[O-])cc3cc(S(=O)(=O)O)ccc23)cc1,inactive
17,COc1ccc(NC(=O)Cn2ccn(-c3ccc(C)c(C)c3)c(=O)c2=O)cc1Cl,inactive
18,COc1ccc(C(=O)NC(c2ccccc2Cl)c2cc(Cl)c3cccnc3c2O)cc1 (configuration not stated),inactive
19,Cn1c(=O)cc(N2CCCC(N)C2)n(Cc2cc(F)ccc2C#N)c1=O (configuration not stated),inactive
20,C[C@@H]1C[C@H]2[C@@H]3CCC4=CC(=O)C=C[C@]4(C)[C@@]3(F)[C@@H](O)C[C@]2(C)[C@@]1(O)C(=O)COC(=O)c1ccncc1,8.71 µM (active)
21,CC(C)[C@@H]1CC[C@@H](C)C[C@H]1OC(=O)c1ccccc1O,inactive
22,C=CCCCCCCCCC(=O)OC,inactive
23,Cc1c(C)c2c(c(C)c1OC(=O)CCC(=O)O)CC[C@@](C)(CCC[C@H](C)CCC[C@H](C)CCCC(C)C)O2,inactive
24,COc1ccc(CNC(=O)c2nc(SCc3ccccc3F)ncc2Cl)cc1,inactive

row,Compound,Potency
1,CCCCCCOC(=O)c1cccnc1,inactive
2,CC(C)NC(=O)c1ccc(C#Cc2ccncc2)cn1,inactive
3,CN1CCN(c2cc3c(cc2F)c(=O)c(C(=O)O)cn3-c2ccc(F)cc2)CC1,inactive
4,C=CS(=O)(=O)O,inactive
5,C[C@H](O)CN(C)C,inactive
6,OC[C@@H](O)C(O)[C@@H](O)CO (some centres not stated),inactive
7,CCCCCCCCCCCCCCCCNc1ccc(C(=O)O)cc1,inactive
8,O=C(OCc1ccccc1)c1cccnc1,inactive
9,COC(=O)c1cc(S(C)(=O)=O)ccc1OC,inactive
10,O=C(O)CCC(=O)C(=O)O,inactive
11,OCC=Cc1ccccc1,inactive
12,O=S(=O)(O)Oc1ccc(C(c2ccc(OS(=O)(=O)O)cc2)c2ccccn2)cc1,inactive
13,COc1ccc(-c2n[nH]c3c2cnc2cc(OC)c(OC)cc23)cc1,inactive
14,Cc1ccc(S(=O)(=O)Nc2nc3n(n2)C(c2ccc(Cl)cc2)C=C(c2ccccc2)N3)cc1 (configuration not stated),inactive
15,CNC1CCN(C(Cc2cccc(-c3ccncc3)c2)C(=O)c2sc3c(F)ccc(F)c3c2Cl)CC1 (configuration not stated),2.39 µM (active)
16,COC(=O)CCC[N+](C)(C)C,inactive
17,CCOC(=O)C1=C(O)c2ccccc2S(=O)(=O)N1C,inactive
18,COc1ccccc1NC(=O)Cc1c(C(=O)O)[nH]c2ccc(Cl)cc12,inactive
19,O=C(O)c1cccc(-c2ccc(-c3cn(C(=O)N4CCCCC4Cc4ccccc4)nn3)cc2)c1 (configuration not stated),inactive
20,FCOC(C(F)(F)F)C(F)(F)F,inactive
21,CC(=O)O[C@@H]1C(=O)O[C@@H]2[C@H]1OC(=O)[C@@H]2OC(C)=O,inactive
22,COc1ccc(NC(=O)Cn2cc(C(=O)c3cccs3)c3ccccc32)cc1,inactive
23,NC(=O)C(CCC(F)(F)F)N(Cc1ccc(-c2ncon2)cc1F)S(=O)(=O)c1ccc(Cl)cc1 (configuration not stated),inactive

# — PubChem BioAssay (NCATS)
